Laboratory results as given in PubChem BioAssay (NCATS).
Inconclusive results are not listed. Active and inactive are the calls of the source. Calls come from the whole dose curve; as a rule, active = well fitted curve in the direction sought with a large enough effect; inconclusive = small, poorly fitted or top-dose-only effect, or another doubt; inactive = no such curve, though single readings can be large; an effect the other way counts as inactive or inconclusive.

What was measured:
[1] = target: Glutathione peroxidase 1 (Homo sapiens) (UniProt P07203); assay: Primary qHTS Assay for Inhibitors of Recombinant Selenoprotein Glutathione Peroxidase 1 (GPX1) (AID 1845191); note: nearly all actives have a fitted effect of over 65% in size
Sequence of Glutathione peroxidase 1 (Homo sapiens) (P07203 whole entry, looked up): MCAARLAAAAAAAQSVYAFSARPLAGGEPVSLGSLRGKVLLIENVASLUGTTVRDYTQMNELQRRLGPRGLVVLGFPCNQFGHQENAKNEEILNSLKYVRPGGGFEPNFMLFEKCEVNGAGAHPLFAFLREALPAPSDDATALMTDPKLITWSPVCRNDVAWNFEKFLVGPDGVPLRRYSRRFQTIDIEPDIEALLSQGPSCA
Summary of the method: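 10 nM GPX1 + cpd, 30 min RT; start w/ 1 mM GSH, 0.5 mM cumene hydroperoxide, 0.5 mM NADPH, 100 nM GR, 0.01% BSA; buffer 50 mM Tris-HCl pH 7.5, 2 mM EDTA, 150 mM NaCl; Fl 340/450, 0 & 15 min.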

[2] = target: Phospholipid hydroperoxide glutathione peroxidase GPX4 (Homo sapiens) (UniProt P36969); assay: Primary qHTS Assay for Inhibitors of Recombinant Selenoprotein Glutathione Peroxidase 4 (GPX4) (AID 1845192); note: series mostly up to about 50 µM; nearly all actives have a fitted effect of over 65% in size
Sequence of Phospholipid hydroperoxide glutathione peroxidase GPX4 (Homo sapiens) (P36969 whole entry, looked up): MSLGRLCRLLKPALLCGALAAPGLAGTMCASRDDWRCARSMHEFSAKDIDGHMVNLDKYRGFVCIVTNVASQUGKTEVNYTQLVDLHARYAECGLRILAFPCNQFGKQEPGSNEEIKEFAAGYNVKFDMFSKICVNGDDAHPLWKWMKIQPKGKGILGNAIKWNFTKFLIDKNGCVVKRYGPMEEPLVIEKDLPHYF
Summary of the method: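 NADPH consumption, followed by fluorescence at 340/450 nm between 0 and 15 min, reports GPX4 activity via coupled glutathione reductase (100 nM). Enzyme 200 nM was pre-exposed to compound 30 min; 0.5 mM cumene hydroperoxide and 1 mM GSH served as substrates.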

[3] = target: Luciferin 4-monooxygenase (Photinus pyralis) (UniProt P08659); assay: Primary firefly luciferase (FLuc) qHTS assay for identification of artifact compounds. (AID 1845220); note: nearly all actives have a fitted effect of over 60% in size
Summary of the method: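 Cell-free, 1536-well qHTS. Buffer pH 7.6 with 0.01% Tween-20 and 0.05% BSA; 10 uM D-luciferin, 10 uM ATP; 10 nM P. pyralis luciferase; luminescence after 5 min.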

[4] = Primary fluorescence-based thiol-reactive (MSTI) qHTS assay for identification of artifact compounds. (AID 1845221);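 note: series mostly up to about 54 µM; thiol-reactive compounds lower the probe fluorescence signal; nearly all actives have a fitted effect of over 65% in size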
Summary of the method: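 MSTI probe at 4 uM final in 2% DMSO/PBS pH 7.4; compounds, 1 h at room temperature in dark. Fluorescence Ex/Em 525/598 nm, normalised to Acetyl-MSTI and MSTI, fitted to 4-parameter Hill.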

[5] = system: Nanoluciferase (engineered Oplophorus gracilirostris luciferase); assay: Primary Nanoluciferase (NLuc) qHTS assay for identification of artifact compounds. (AID 1845222); note: series mostly up to about 54 µM
Summary of the method: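 Compounds are pinned into diluted (1:55) conditioned medium of NLuc-expressing S16 cells and held 15 min at room temperature protected from light. Nano-Glo substrate follows, and luminescence is read 5 min later.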

Measured: Potency

Cc1cc2c(cc1N1C(=O)c3cccc4c(CCCO)ccc(c34)C1=O)n(C)c(=O)n2C
inactive: all assays above

COc1cccc(CN(C(=O)CC(C)(C)C)[C@H]2C[C@H](C(=O)N3CCNCC3)N(Cc3ccc4c(c3)OCO4)C2)c1
inactive: all assays above

CC(=O)OC1CC2(C)C(CCC(C)C23Cc2c(O)cc(CO)c(C=O)c2O3)C(C)(C)C1O (stereo not given)
inactive: all assays above
